# Assay results taken from the supplement of paper PMC8728848.
# About 410 targets per protein were measured; listed, in parts, are those with the strongest signals and a random draw of the rest.
# B1: Latrophilin-3 (Homo sapiens), Q9HAR2 (protein)
# chain: MWPSQLLIFMMLLAPIIHAFSRAPIPMAVVRRELSCESYPIELRCPGTDVIMIESANYGRTDDKICDSDPAQMENIRCYLPDAYKIMSQRCNNRTQCAVVAGPDVFPDPCPGTYKYLEVQYECVPYKVEQKVFLCPGLLKGVYQSEHLFESDHQSGAWCKDPLQASDKIYYMPWTPYRTDTLTEYSSKDDFIAGRPTTTYKLPHRVDGTGFVVYDGALFFNKERTRNIVKFDLRTRIKSGEAIIANANYHDTSPYRWGGKSDIDLAVDENGLWVIYATEQNNGKIVISQLNPYTLRIEGTWDTAYDKRSASNAFMICGILYVVKSVYEDDDNEATGNKIDYIYNTDQSKDSLVDVPFPNSYQYIAAVDYNPRDNLLYVWNNYHVVKYSLDFGPLDSRSGQAHHGQVSYISPPIHLDSELERPSVKDISTTGPLGMGSTTTSTTLRTTTLSPGRSTTPSVSGRRNRSTSTPSPAVEVLDDMTTHLPSASSQIPALEESCEAVEAREIMWFKTRQGQIAKQPCPAGTIGVSTYLCLAPDGIWDPQGPDLSNCSSPWVNHITQKLKSGETAANIARELAEQTRNHLNAGDITYSVRAMDQLVGLLDVQLRNLTPGGKDSAARSLNKAMVETVNNLLQPQALNAWRDLTTSDQLRAATMLLHTVEESAFVLADNLLKTDIVRENTDNIKLEVARLSTEGNLEDLKFPENMGHGSTIQLSANTLKQNGRNGEIRVAFVLYNNLGPYLSTENASMKLGTEALSTNHSVIVNSPVITAAINKEFSNKVYLADPVVFTVKHIKQSEENFNPNCSFWSYSKRTMTGYWSTQGCRLLTTNKTHTTCSCNHLTNFAVLMAHVEVKHSDAVHDLLLDVITWVGILLSLVCLLICIFTFCFFRGLQSDRNTIHKNLCISLFVAELLFLIGINRTDQPIACAVFAALLHFFFLAAFTWMFLEGVQLYIMLVEVFESEHSRRKYFYLVGYGMPALIVAVSAAVDYRSYGTDKVCWLRLDTYFIWSFIGPATLIIMLNVIFLGIALYKMFHHTAILKPESGCLDNIKSWVIGAIALLCLLGLTWAFGLMYINESTVIMAYLFTIFNSLQGMFIFIFHCVLQKKVRKEYGKCLRTHCCSGKSTESSIGSGKTSGSRTPGRYSTGSQSRIRRMWNDTVRKQSESSFITGDINSSASLNREGLLNNARDTSVMDTLPLNGNHGNSYSIASGEYLSNCVQIIDRGYNHNETALEKKILKELTSNYIPSYLNNHERSSEQNRNLMNKLVNNLGSGREDDAIVLDDATSFNHEESLGLELIHEESDAPLLPPRVYSTENHQPHHYTRRRIPQDHSESFFPLLTNEHTEDLQSPHRDSLYTSMPTLAGVAATESVTTSTQTEPPPAKCGDAEDVYYKSMPNLGSRNHVHQLHTYYQLGRGSSDGFIVPPNKDGTPPEGSSKGPAHLVTSL
# Tests used:
# Test in all cases: glycan array binding signal (z-score within array); higher = stronger binding
# Settings in all cases: glycan notation: IUPAC condensed, linker removed
# [1] = biological target: GlcNAc(b1-2)Gal(b1-3)GalNAc
# How it was run: (§1)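 Columns mapping to the same glycan were averaged after glycan names were converted to IUPAC-condensed notation. The data come from 3228 arrays in the Consortium for Functional Glycomics database, limited to those with an available protein sequence. Binding is reported as a within-array Z-score averaged across arrays of one protein sequence and across linkers.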
# [2] = biological target: GlcNAc(b1-2)[GlcNAc(b1-4)]Man(a1-3)[GlcNAc(b1-2)Man(a1-6)]Man(b1-4)GlcNAc(b1-4)GlcNAc
# How it was run: as §1
# [3] = biological target: GlcNAc(b1-2)[GlcNAc(b1-6)]Man(a1-6)[GlcNAc(b1-2)Man(a1-3)][GlcNAc(b1-4)]Man(b1-4)GlcNAc(b1-4)GlcNAc
# How it was run: as §1
# [4] = biological target: GlcNAc(b1-4)GlcNAc(b1-4)GlcNAc(b1-4)GlcNAc(b1-4)GlcNAc
# How it was run: as §1
# [5] = biological target: Man(a1-2)Man(a1-3)[Man(a1-2)Man(a1-6)]Man
# How it was run: as §1
# [6] = biological target: Man(a1-2)Man(a1-3)[Man(a1-2)Man(a1-6)]Man(a1-6)[Man(a1-2)Man(a1-2)Man(a1-3)]Man
# How it was run: as §1
# [7] = biological target: Man(a1-2)Man(a1-3)[Man(a1-2)Man(a1-6)]Man(a1-6)[Man(a1-2)Man(a1-2)Man(a1-3)]Man(b1-4)GlcNAc(b1-4)GlcNAc
# How it was run: as §1
# [8] = biological target: Neu5Ac(a2-3)Gal(b1-3)[Fuc(a1-4)]GlcNAc(b1-3)Gal(b1-3)[Fuc(a1-4)]GlcNAc
# How it was run: as §1
# [9] = biological target: Neu5Ac(a2-3)Gal(b1-4)GlcNAc(b1-2)Man(a1-3)[GlcNAc(b1-2)Man(b1-4)GlcNAc(b1-2)Man(a1-6)]Man(b1-4)GlcNAc(b1-4)GlcNAc
# How it was run: as §1
# [10] = biological target: Neu5Ac(a2-3)Gal(b1-4)GlcNAc(b1-3)GalNAc
# How it was run: as §1
# [11] = biological target: Neu5Ac(a2-3)Gal(b1-4)[Fuc(a1-3)]GlcNAc(b1-3)GalNAc
# How it was run: as §1
# [12] = biological target: Neu5Ac(a2-3)GalNAc(b1-4)GlcNAc
# How it was run: as §1
# [13] = biological target: Neu5Ac(a2-3)[Neu5Ac(a2-6)]GalNAc
# How it was run: as §1
# Neu5Ac(a2-6)Gal(b1-4)Glc = biological target: Neu5Ac(a2-6)Gal(b1-4)Glc
# How it was run: as §1
# [14] = biological target: Neu5Ac(a2-8)Neu5Ac(a2-8)Neu5Ac(a2-3)[GalNAc(b1-4)]Gal(b1-4)Glc
# How it was run: as §1
# [15] = biological target: Neu5Ac9Ac(a2-6)Gal(b1-4)GlcNAc
# How it was run: as §1
binder,measurement,setting,value
B1,glycan array binding signal (z-score),[1],1.25
same,glycan array binding signal (z-score),[2],0.886
same,glycan array binding signal (z-score),[3],-0.448
same,glycan array binding signal (z-score),[4],0.111
same,glycan array binding signal (z-score),[5],-1.71
same,glycan array binding signal (z-score),[6],0.047
same,glycan array binding signal (z-score),[7],1.12
same,glycan array binding signal (z-score),[8],6.27
same,glycan array binding signal (z-score),[9],0.035
same,glycan array binding signal (z-score),[10],0.708
same,glycan array binding signal (z-score),[11],3.18
same,glycan array binding signal (z-score),[12],-0.972
same,glycan array binding signal (z-score),[13],-1.4
same,glycan array binding signal (z-score),Neu5Ac(a2-6)Gal(b1-4)Glc,1.15
same,glycan array binding signal (z-score),[14],-1.01
same,glycan array binding signal (z-score),[15],-0.383
